Several values for one entry are separate records, joined by “and”; a condition that tells them apart may be missing. Identical values can stand only once. About 83,000 compounds went through this panel and 20% of them were active in at least one assay; those are over-represented in the sample as a whole.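 Cell lines were cultured in 96-well plates, exposed to a single compound concentration, and assessed for percent growth 48 hours later.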 Values without a mark were called inactive. Activity calls are given as the source filed them. How the source made its calls: active means growth percent below 10; inactive means the rest. Where a SMILES comes first, the peptide text is derived from it. The star is where a group is joined. Trt = c1ccc(C(c2ccccc2)(c2ccccc2)*)cc1; Cbz = O=C(OCc1ccccc1)*
Legend:
Assay in all cases: NCI-60 one-dose screen, 48 h (100 = growth as untreated, 0 = no growth, -100 = all killed)
Settings in all cases: 10 µM unless noted
NCI-H23 lung = system: NCI-H23 lung
NCI-H226 lung = system: NCI-H226 lung
NCI-H322M lung = system: NCI-H322M lung
HOP-62 NSCLC = system: HOP-62 NSCLC
HOP-92 NSCLC = system: HOP-92 NSCLC
NCI-H522 lung = system: NCI-H522 lung
A549/ATCC NSCLC = system: A549/ATCC NSCLC
786-0 renal = system: 786-0 renal
COLO 205 colon = system: COLO 205 colon
DU-145 prostate = system: DU-145 prostate
K-562 leukemia = system: K-562 leukemia
MALME-3M melanoma = system: MALME-3M melanoma
MDA-MB-231 breast = system: MDA-MB-231 breast
RXF 393 renal = system: RXF 393 renal
SF-268 CNS = system: SF-268 CNS
SF-295 CNS = system: SF-295 CNS
SF-539 CNS = system: SF-539 CNS
UACC-257 melanoma = system: UACC-257 melanoma
M14 melanoma = system: M14 melanoma

| Compound | growth (NCI-H23 lung) | growth (NCI-H226 lung) | growth (NCI-H322M lung) | growth (HOP-62 NSCLC) | growth (HOP-92 NSCLC) | growth (NCI-H522 lung) | growth (A549/ATCC NSCLC) | growth (786-0 renal) | growth (COLO 205 colon) | growth (DU-145 prostate) | growth (K-562 leukemia) | growth (MALME-3M melanoma) | growth (MDA-MB-231 breast) | growth (RXF 393 renal) | growth (SF-268 CNS) | growth (SF-295 CNS) | growth (SF-539 CNS) | growth (UACC-257 melanoma) | growth (M14 melanoma) |
| --- | --- | --- | --- | --- | --- | --- | --- | --- | --- | --- | --- | --- | --- | --- | --- | --- | --- | --- | --- |
| COC(=O)c1nc(=S)[nH]c(C(=O)OC)c1C(=O)c1ccccn1 | 45.8% | 9.58% (active) | 56.5% | 40% | 47.9% | 61.8% | 107% | 26.7% | 21.1% | 39.5% | 17.7% | 30.7% | 33.6% | 43.2% | 34.3% | -1.15% (active) | 15.6% | 75.7% | 17.9% |
| O=C(Nc1ccc(F)cc1)ON=C1CCCCC1 | 110% [100 µM] | 96.9% [100 µM] | 101% [100 µM] | 112% [100 µM] | 108% [100 µM] | 93.3% [100 µM] | 94.1% [100 µM] | 87.6% [100 µM] | 125% [100 µM] | 106% [100 µM] | 79.6% [100 µM] | 108% [100 µM] | 101% [100 µM] | 102% [100 µM] | 96.3% [100 µM] | 100% [100 µM] | 93.5% [100 µM] | 98.8% [100 µM] | 111% [100 µM] |
| O=C1OCc2cccc3cccc1c23 | 101% | 91.4% | 119% | 113% | 80.8% | 108% | 78.9% | 110% | 115% | 107% | 103% | 107% | 111% | 102% | 103% | 102% | 98.4% | 94.3% | 103% |
| c1ccc2c(c1)Nc1cc3ccccc3cc1N2 | 30.3% | 80.5% | 48.5% | 41.4% | 85% | -14.7% (active) | 41.5% | 66.6% |  | 60.9% | 20.9% | 28.4% | 33.1% | 63.3% | 66.2% | 46.2% | 39.1% | 37.4% | 23.9% |
| CCN1/C(=C\c2cc[n+](CC)c3ccccc23)C=Cc2ccccc21 | 12.7% | 19.6% | 25.4% | 18.7% | -21.9% (active) | 12.4% | 18.9% | 25% |  | 22.9% | 16.4% | 1.55% (active) | 3.42% (active) | 16.4% | 26.3% | 0.16% (active) | 7.56% (active) | -1.1% (active) | 10.5% |
| Oc1c(Cl)c2ccccc2c2ccccc12 | 103% | 99.7% | 100% | 128% | 109% | 44.3% | 103% | 109% |  | 102% | -12.5% (active) | 123% | 95.5% | 116% | 104% | 120% | 107% | 103% | 108% |
| CC(=O)Nc1cccc2cc(O)ccc12 | 99% and 101% and 103% | 98.2% and 98.1% and 102% | 110% and 116% | 100% and 93.1% and 95.8% | 64.6% and 88.7% and 73.6% | 101% and 109% and 84.1% | 118% and 111% and 98.6% | 109% and 104% and 98.9% |  | 118% and 110% and 111% | 108% and 113% and 99.7% | 101% and 127% and 98.3% | 102% and 95.1% and 95.8% | 123% and 98% and 105% | 111% and 94.6% and 99.6% | 84.7% and 130% and 99% | 96.4% and 96.8% and 98.5% | 123% and 103% and 90.3% | 91.7% and 98.2% |
| CCCCCCCCCCCCCCCC[N+](C)(CCO)Cc1cnc[nH]1 (stereo unspecified) | -3.12% (active) | -4.89% (active) | 20.3% | -64.2% (active) | -55.8% (active) | -72.2% (active) | -36.1% (active) | -40.1% (active) |  | -32% (active) | -61.6% (active) | -3.54% (active) | -54.9% (active) | -44.7% (active) | -66.1% (active) | -31.7% (active) | -54.3% (active) | -34.5% (active) | -41.9% (active) |
| COC(=O)C(CSC(c1ccccc1)(c1ccccc1)c1ccccc1)NC(=O)C(CC(N)=O)NC(=O)OCc1ccccc1 (stereo not drawn) (Cbz-Asn-Cys(Trt)-OMe; configuration not given here) | 65.4% | 71.4% | 30.8% | 41.4% | 55.7% | 51.5% | 41.4% | 30.7% | -50.8% (active) | 13.4% | 25.4% | 27.1% | 12.5% | 34.1% | 18% | 20.1% | -22% (active) | 59.1% | -57.4% (active) |
